This passage reports composite z-score and z-score results from PubChem BioAssay.

SMILES strings stand for the structures. Active and inactive are the calls of the source.

Assay [1] concerns PRMT1 (protein arginine N-methyltransferase 1). Description: small molecules binding arginine methyltransferase PRMT1 – biochemical, small-molecule microarray, 635 nm fluorescence, primary screen (AID 1088).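 Note: binding of Prmt1 protein to compounds spotted on small-molecule microarray slides.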 As to conditions: higher = more signal.
Assay [2] is described as follows: growth effects on S. cerevisiae YJM789 – YJM789 clinical isolate, OD600, 24 h, basal, primary screen (AID 1089).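 Note: growth of clinical yeast isolate S. cerevisiae YJM 789 seeded 1000 cells per well; test concentration not given here.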 The following applies: higher = more signal, called active from +8 up or from −8 down.
A short description of assay [3]: S. pombe growth modifiers, basal conditions – strain 972, OD600, 24 h, no modulator, primary screen (AID 1090).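 Note: basal condition with compound alone and no growth modifier present; test concentration not given here.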 As to conditions: S. pombe 972 growth, higher = more signal, called active from +8 up or from −8 down.
A short description of assay [4]: budding yeast growth modifiers under rapamycin – strain BY4716, OD600, 96 h, primary screen (AID 1091). Note: test concentration not given here. As to conditions: S. cerevisiae BY4716 + rapamycin, higher = more signal, called active from +8 up or from −8 down.
The target of assay [5] is Torsin-1A-interacting protein 2 (Homo sapiens) (UniProt Q8NFQ8). In words: small molecules binding lysate-expressed LULL1 – cell lysate, human LULL1 lysate, 635/667 nm fluorescence, primary screen (AID 1092).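 Note: probe is lysate of COS7 cells overexpressing human LULL1; score merges per-feature 667 nm fluorescence with signal-to-noise.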 The following applies: small-molecule microarray, hLULL1 lysate binding, 635 nm fluorescence; higher = more signal.
Torsin-1A-interacting protein 2 (Homo sapiens), sequence (Q8NFQ8 whole entry, looked up): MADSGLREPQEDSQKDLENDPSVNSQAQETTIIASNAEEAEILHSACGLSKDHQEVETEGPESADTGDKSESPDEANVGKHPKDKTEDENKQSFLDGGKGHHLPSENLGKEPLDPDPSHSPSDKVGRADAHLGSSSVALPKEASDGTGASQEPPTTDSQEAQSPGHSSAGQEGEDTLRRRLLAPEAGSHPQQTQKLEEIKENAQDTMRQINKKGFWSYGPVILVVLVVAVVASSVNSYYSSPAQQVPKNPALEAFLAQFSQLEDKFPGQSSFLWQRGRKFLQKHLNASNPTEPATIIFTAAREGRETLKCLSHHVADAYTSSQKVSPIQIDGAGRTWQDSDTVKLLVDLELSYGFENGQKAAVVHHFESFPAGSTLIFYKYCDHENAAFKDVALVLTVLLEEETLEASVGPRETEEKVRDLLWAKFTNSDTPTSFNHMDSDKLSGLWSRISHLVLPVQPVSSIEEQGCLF
Assay [6] in a line: optical density change of DRC41 E. coli – strain DRC41, OD650, 24 h, E. coli filamentation project, primary screen (AID 1093).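 Note: MC1000 strain lacking acrAB efflux and sulA so SOS filamentation is blocked; test concentration not given here.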 As to conditions: E. coli DRC41 growth, higher = more signal, called active from +8 up or from −8 down.
Assay [7] can be described thus: probe aLefty2 binding to arrayed compounds – biochemical, biotinylated probe, 635/667 nm fluorescence, primary screen (AID 1094).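 Note: score merges spot fluorescence near 667 nm with spot signal-to-noise ratio.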 The following applies: small-molecule microarray, higher = more signal.
The test system of assay [8] is Noggin (protein binding on small-molecule microarray). Description: small molecules binding Noggin protein – biochemical, 635/667 nm fluorescence, primary screen (AID 1095).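 Note: score merges 667 nm feature fluorescence with signal to noise over triplicate slides.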 As to conditions: 635 nm fluorescence, higher = more signal.
Assay [9] concerns the target Neurogenic locus notch homolog protein 3 (Homo sapiens) (UniProt Q9UM47). Description: small molecules binding NOTCH3 protein – biochemical, 635/667 nm fluorescence, primary screen (AID 1096). As to conditions: small-molecule microarray, 635 nm fluorescence, higher = more signal.
Assay [10] can be described thus: probe aEGFR binding to arrayed compounds – biochemical, biotinylated probe, 635/667 nm fluorescence, primary screen (AID 1097).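 Note: probe is a biotinylated anti-EGFR antibody binding compounds printed on slides; score combines fluorescence near 667 nm and signal to noise of each spot.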 As to conditions: small-molecule microarray, higher = more signal.

Neurogenic locus notch homolog protein 3 (Homo sapiens), sequence (Q9UM47 whole entry, looked up): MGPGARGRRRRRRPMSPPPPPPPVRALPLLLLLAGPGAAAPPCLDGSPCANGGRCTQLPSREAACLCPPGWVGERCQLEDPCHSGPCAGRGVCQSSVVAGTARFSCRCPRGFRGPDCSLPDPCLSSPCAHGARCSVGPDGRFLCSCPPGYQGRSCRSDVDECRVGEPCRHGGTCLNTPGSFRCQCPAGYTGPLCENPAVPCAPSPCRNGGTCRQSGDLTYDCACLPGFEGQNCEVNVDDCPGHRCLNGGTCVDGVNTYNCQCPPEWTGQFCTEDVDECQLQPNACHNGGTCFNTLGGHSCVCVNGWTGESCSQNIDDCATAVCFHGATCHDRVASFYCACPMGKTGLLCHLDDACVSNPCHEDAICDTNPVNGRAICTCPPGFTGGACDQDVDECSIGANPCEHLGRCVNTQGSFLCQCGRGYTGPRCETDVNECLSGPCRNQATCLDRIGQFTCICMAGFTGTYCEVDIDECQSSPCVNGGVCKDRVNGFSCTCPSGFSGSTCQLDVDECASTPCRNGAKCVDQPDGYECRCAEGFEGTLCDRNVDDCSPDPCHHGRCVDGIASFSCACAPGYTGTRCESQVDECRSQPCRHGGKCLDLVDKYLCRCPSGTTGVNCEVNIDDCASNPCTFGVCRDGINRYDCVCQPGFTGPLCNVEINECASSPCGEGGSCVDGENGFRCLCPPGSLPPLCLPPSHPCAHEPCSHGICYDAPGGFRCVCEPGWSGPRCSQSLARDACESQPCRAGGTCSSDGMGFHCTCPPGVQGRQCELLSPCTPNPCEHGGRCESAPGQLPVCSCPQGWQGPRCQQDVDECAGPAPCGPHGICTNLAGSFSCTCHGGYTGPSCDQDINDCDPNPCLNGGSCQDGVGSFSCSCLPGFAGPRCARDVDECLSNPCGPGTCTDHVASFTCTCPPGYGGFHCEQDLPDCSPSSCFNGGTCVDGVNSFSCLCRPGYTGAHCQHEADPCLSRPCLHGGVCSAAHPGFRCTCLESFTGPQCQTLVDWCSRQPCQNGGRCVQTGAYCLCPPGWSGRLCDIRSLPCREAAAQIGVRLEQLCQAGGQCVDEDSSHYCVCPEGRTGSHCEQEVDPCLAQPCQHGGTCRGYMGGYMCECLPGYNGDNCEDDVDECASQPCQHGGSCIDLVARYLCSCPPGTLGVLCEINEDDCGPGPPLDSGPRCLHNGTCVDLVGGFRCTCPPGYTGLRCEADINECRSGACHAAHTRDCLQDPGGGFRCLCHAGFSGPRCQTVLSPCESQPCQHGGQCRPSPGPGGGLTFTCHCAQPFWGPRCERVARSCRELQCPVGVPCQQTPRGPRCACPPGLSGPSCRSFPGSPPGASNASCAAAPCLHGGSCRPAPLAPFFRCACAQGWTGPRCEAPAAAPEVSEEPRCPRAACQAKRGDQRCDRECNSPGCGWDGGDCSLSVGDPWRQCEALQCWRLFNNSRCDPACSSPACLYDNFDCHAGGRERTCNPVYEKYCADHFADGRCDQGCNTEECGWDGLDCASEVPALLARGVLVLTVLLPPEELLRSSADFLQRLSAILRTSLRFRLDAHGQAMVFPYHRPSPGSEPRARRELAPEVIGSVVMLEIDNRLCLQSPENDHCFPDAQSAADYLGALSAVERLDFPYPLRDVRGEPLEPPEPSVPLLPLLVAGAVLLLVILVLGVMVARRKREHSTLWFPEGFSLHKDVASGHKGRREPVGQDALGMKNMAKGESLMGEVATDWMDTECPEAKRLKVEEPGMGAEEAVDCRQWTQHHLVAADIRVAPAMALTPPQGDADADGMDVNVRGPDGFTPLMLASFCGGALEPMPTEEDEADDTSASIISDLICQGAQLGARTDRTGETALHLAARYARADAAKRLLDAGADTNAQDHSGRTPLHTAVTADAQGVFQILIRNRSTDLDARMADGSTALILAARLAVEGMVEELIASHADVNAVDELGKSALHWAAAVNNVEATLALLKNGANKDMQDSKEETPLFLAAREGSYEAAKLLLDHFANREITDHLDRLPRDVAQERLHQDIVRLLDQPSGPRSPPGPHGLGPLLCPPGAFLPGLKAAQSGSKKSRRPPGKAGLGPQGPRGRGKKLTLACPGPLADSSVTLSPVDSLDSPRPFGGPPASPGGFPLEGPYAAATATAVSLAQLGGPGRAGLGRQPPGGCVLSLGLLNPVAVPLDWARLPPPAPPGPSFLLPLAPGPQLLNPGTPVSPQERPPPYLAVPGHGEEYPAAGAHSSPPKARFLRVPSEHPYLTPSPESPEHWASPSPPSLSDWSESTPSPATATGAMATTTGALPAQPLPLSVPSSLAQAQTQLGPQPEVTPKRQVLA

As for `O=C1OC[C@@H](c2ccccc2)n2cc(/C=C/c3ccccc3)cc21`, the composite z-score in [1] was -0.329; in [5] it was -0.0278; in [7], -0.0042; in assay [8], -0.364; in [9], -0.0623; in assay [10], -0.108. For the same compound, the z-score is -0.154 (inactive) in [2], -2.68 (inactive) in assay [3], 0.614 (inactive) in [4] and 1.45 (inactive) in assay [6].
As for `C=CC[C@H](O)c1ccc(O)c2ccccc12`, the composite z-score is 1.56 in assay [1]; 1.71 in [5]; 0.0277 in [7]; 1.07 in [8]; 1.07 in assay [9]; -0.0151 in assay [10]. The z-score is -7.13 (inactive) in [2], -17.9 (active) in [3], 8.59 (active) in assay [4] and 1.49 (inactive) in assay [6].
As for `Cc1ccc(N2C(=O)c3ccccc3[C@@H](C(=O)NCCN3CCOCC3)[C@@H]2c2ccc(CO)cc2)nc1`, the composite z-score in assay [1] was 0.722; in assay [5] it was 0.58; in assay [7], -0.0798; in [8], 0.0453; in assay [9] it was 0.248; in [10] it was -0.197. The z-score in assay [2] was 0.333 (inactive); in assay [3], -0.33 (inactive); in [4], -1.59 (inactive); in assay [6], 0.346 (inactive).
As to `COc1c(C)cc(-c2cc3c(c(CCc4ccccc4)n2)[Si](C(C)C)(C(C)C)O[C@H]3c2ccccc2)cc1C`, the composite z-score in assay [1] is -0.848; in assay [5] it was 0.0198; in [7], -0.0519; in assay [8] it was 0.108; in assay [9], 0.24; in [10], -0.162. Moreover, the z-score in assay [2] is 0.864 (inactive); in assay [3], 0.307 (inactive); in assay [4] it was 33.1 (active); in assay [6], -0.899 (inactive).
Turning to `O=C(NCC(F)(F)F)[C@@H]1c2ccccc2C(=O)N(Cc2cc(C(F)(F)F)cc(C(F)(F)F)c2)[C@H]1c1ccc(CO)cc1`, the composite z-score in [1] was 0.648; in assay [5], 1.04; in assay [7], -0.217; in [8] it was 0.148; in assay [9], -0.122; in assay [10] it was -0.219. In addition, the z-score in [2] is 0.338 (inactive); in assay [3], 0.459 (inactive); in [4], -0.359 (inactive); in [6] it was 0.955 (inactive).
In the case of `C=C(COC)/C(=C/C[C@@H](OC(=O)c1ccncc1)c1ccccc1OCCO)c1cnc2ccccc2c1`, the composite z-score in [1] is 1.54; in assay [5] it was 2.03; in assay [7], -0.0304; in assay [8], 1.95; in assay [9], 1.02; in assay [10], 0.0533. The z-score in [2] was -0.564 (inactive); in assay [3] it was -1.61 (inactive); in assay [4], 0.698 (inactive); in assay [6], 1.1 (inactive).
As to `CN(C)CCCCNC(=O)[C@H]1C[C@H]2C(=O)N[C@@H](CCCCN(C)C)C(=O)N2[C@H]1c1ccc(O)cc1`, the composite z-score in assay [1] was 1.39; in assay [5], -0.237; in assay [7], -0.192; in assay [8], 0.774; in [9], 0.343; in assay [10] it was -0.176. Also, the z-score in assay [2] was -2.61 (inactive); in assay [3], -0.403 (inactive); in assay [4] it was -1.41 (inactive); in assay [6], 1.55 (inactive).
